The structures appear in SMILES notation. Where “and” joins values, the source holds several entries; their conditions need not be identical. Equal entries are not always repeated. Inconclusive results are not listed. Calls of active or inactive are those of the source. How the source made its calls: active means hit-call score of the fitted dose curve at least 0.9, where 1 is the maximum; inconclusive means response in the unintended direction; inactive means score below 0.9.

For test [1], the target named is Bile acid receptor (Homo sapiens) (UniProt Q96RI1). The experiment in a line: NVS_NR_hFXR_Agonist: NovaScreen (NVS) Nuclear Receptor Binding Assay for human Farnesoid X Receptor Agonism (FXR) (AID 2283347). The procedure, abridged: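 Agonist-mode FXR assay read by time-resolved FRET 1 h after compound addition, using isolated human receptor protein without cells. Duplicate 25 uM single-point primary screen, concentration series for confirmed actives; DMSO as baseline.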

Test [2] deals with Estrogen receptor (Homo sapiens) (UniProt P03372). The experiment in a line: OT_ER_ERaERa_0480: Odyssey Thera (OT) 8-hour HEK293T Protein-Complementation Assay for Estrogen Receptor-alpha/-alpha Homodimer (AID 2283351).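 Further: rise in fluorescence from reassembled reporter fragments on ERα LBD homodimer in nucleus or whole cell.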 The procedure, abridged: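 HEK293T cells stably expressing a PCA pair of ER alpha LBD (residues 310-547) were dosed for 8 hours. The gain in fluorescence intensity, nuclear for agonists and whole-cell for antagonists, was measured by laser scanning cytometry against DMSO vehicle.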

The target of test [3] is T1, Estrogen receptor (Homo sapiens) + Estrogen receptor beta (Homo sapiens) (UniProt P03372+Q92731). Description: OT_ER_ERaERb_1440: Odyssey Thera (OT) 24-hour HEK293T Protein-Complementation Assay for Estrogen Receptor-alpha/-beta Homodimer (AID 2283356).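 Further: heteromer of ER alpha and ER beta binding domains; hits raise reporter fluorescence and both agonists and antagonists give an increase.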 The procedure, abridged: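 HEK293T stably expressing a PCA of ER alpha LBD (aa 310-547) and ER beta LBD (aa 263-489). After 24 h compound exposure, mean fluorescence intensity in nucleus (agonists) or nucleus and cytoplasm (antagonists) measured by laser scanning cytometry versus vehicle.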

For test [4], the target named is Estrogen receptor beta (Homo sapiens) (UniProt Q92731). The experiment in a line: OT_ER_ERbERb_0480: Odyssey Thera (OT) 8-hour HEK293T Protein-Complementation Assay for Estrogen Receptor-beta/-beta Homodimer (AID 2283357).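 Further: active means signal gain over DMSO baseline.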 The procedure, abridged: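 ER-beta LBD homodimer PCA stably expressed in HEK293T; 8 h compound exposure, then formaldehyde fixation and Draq5 staining. Gain in nuclear/cytoplasmic fluorescence intensity versus DMSO vehicle, read on laser scanning cytometer.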

The target in test [5] is chimpanzee Androgen Receptor (AR), AR (gene 747460) (UniProt O97775). The experiment in a line: NVS_NR_cAR: NovaScreen (NVS) Nuclear Receptor Binding Assay for chimpanzee Androgen Receptor (AR) (AID 2283346).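 Further: radioligand displacement from AR measured by scintillation counting in a cell-free assay; a loss of bound radioligand signal versus DMSO counts as binding.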 Summed up:
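Cell-free competition binding with insect-cell (Sf9/Sf21) extracted chimpanzee AR; scintillation signal from lysate at 72 h. Screened in duplicate at 25 uM, then concentration-response for actives; fitting relative to DMSO.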

Test [6] concerns the target Estrogen receptor (Homo sapiens) (UniProt P03372). Description: OT_ER_ERaERa_1440: Odyssey Thera (OT) 24-hour HEK293T Protein-Complementation Assay for Estrogen Receptor-alpha/-alpha Homodimer (AID 2283349).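 Further: hits raise fluorescence above DMSO for agonists and antagonists alike.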 The procedure, abridged:
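HEK293T, stable ERα LBD (aa 310-547) homodimer PCA; 24 h compound exposure; mean fluorescence intensity (nuclear for agonists, nuclear plus cytoplasmic for antagonists) vs vehicle; positive fitting direction, DMSO baseline.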

The target of test [7] is T1, Estrogen receptor (Homo sapiens) + Estrogen receptor beta (Homo sapiens). The experiment in a line: OT_ER_ERaERb_0480: Odyssey Thera (OT) 8-hour HEK293T Protein-Complementation Assay for Estrogen Receptor-alpha/-beta Heterodimer (AID 2283352). The procedure, abridged: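 HEK293T protein-fragment complementation assay of ER-alpha/ER-beta LBD heterodimerisation, read 8 h after dosing. Mean nuclear/cytoplasmic fluorescence intensity measured by laser scanning cytometry; gain of signal fitted relative to DMSO.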

Test [8] has as its target Androgen Receptor/SRC-1 Co-activator, AR (gene 367) (UniProt P10275). Description: OT_AR_ARSRC1_0960: Odyssey Thera (OT) 16-hour HEK293T Protein-Complementation Assay for Androgen Receptor/SRC-1 Co-activator (AID 2283353).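 Further: actives raise the signal above DMSO so potency reflects increased AR and SRC-1 complex.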 The procedure, abridged: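 Endpoint is gain-of-signal N/C fluorescence ratio in the 488 nm channel versus DMSO, from at least 400 cells per image, measured 16 h post-dosing. Cells: HEK293T stably carrying split-Venus AR/SRC-1 complementation constructs.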

Test [9] has the same target. The experiment in a line: OT_AR_ARSRC1_0480: Odyssey Thera (OT) 8-hour HEK293T Protein-Complementation Assay for Androgen Receptor/SRC-1 Co-activator (AID 2283354).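 Further: hits raise the complementation signal above DMSO so AC50 marks enhancers.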 The procedure, abridged: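 Reconstituted split-Venus YFP signal from AR–SRC-1 interaction, read by imaging 8 h post-dose in stable HEK293T lines. The 488 nm nucleus-to-cytoplasm ratio (≥400 cells/image) was fitted upward against DMSO.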

Test [10] addresses rat Mineralocorticoid Receptor (MR), Nr3c2 (gene 25672) (UniProt P22199). The experiment in a line: NVS_NR_rMR: NovaScreen (NVS) Nuclear Receptor Binding Assay for rat Mineralocorticoid Receptor (MR) (AID 2283355). The procedure, abridged:
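Primary HTS ran in duplicate at a single 25 uM concentration, with concentration-series follow-up for actives. Receptor source: adrenalectomized rat brain supernatant, cell-free. Radioligand displacement read by scintillation at 24 h, relative to DMSO baseline.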

Test [11] deals with Retinoic acid receptor alpha (Homo sapiens) (UniProt P10276). The experiment in a line: NVS_NR_hRARa_Agonist: NovaScreen (NVS) Nuclear Receptor Binding Assay for human Retinoic Acid Alpha Receptor Agonism (RAR) (AID 2283361). Summed up:
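Agonist-mode TR-FRET binding format using extracted protein, measured at 2 h post-dosing. Initial duplicate single-point screen at 25 uM preceded concentration series for actives; activity was normalized to DMSO baseline.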

Test [12] deals with PGR (gene 5241) (UniProt P06401). The experiment in a line: NVS_NR_hPR: NovaScreen (NVS) Nuclear Receptor Binding Assay for human Progestron Receptor (PR) (AID 2283360).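 Further: active means loss of bound radioligand signal versus DMSO baseline.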 Summed up:
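T47D-derived receptor preparation, cell-free, with tritiated or iodinated radioligand displacement measured by scintillation 18 h post-dosing. Single 25 uM duplicate screen, then concentration series; signal loss relative to DMSO.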

Chain of PGR (gene 5241) (P06401 whole entry, looked up): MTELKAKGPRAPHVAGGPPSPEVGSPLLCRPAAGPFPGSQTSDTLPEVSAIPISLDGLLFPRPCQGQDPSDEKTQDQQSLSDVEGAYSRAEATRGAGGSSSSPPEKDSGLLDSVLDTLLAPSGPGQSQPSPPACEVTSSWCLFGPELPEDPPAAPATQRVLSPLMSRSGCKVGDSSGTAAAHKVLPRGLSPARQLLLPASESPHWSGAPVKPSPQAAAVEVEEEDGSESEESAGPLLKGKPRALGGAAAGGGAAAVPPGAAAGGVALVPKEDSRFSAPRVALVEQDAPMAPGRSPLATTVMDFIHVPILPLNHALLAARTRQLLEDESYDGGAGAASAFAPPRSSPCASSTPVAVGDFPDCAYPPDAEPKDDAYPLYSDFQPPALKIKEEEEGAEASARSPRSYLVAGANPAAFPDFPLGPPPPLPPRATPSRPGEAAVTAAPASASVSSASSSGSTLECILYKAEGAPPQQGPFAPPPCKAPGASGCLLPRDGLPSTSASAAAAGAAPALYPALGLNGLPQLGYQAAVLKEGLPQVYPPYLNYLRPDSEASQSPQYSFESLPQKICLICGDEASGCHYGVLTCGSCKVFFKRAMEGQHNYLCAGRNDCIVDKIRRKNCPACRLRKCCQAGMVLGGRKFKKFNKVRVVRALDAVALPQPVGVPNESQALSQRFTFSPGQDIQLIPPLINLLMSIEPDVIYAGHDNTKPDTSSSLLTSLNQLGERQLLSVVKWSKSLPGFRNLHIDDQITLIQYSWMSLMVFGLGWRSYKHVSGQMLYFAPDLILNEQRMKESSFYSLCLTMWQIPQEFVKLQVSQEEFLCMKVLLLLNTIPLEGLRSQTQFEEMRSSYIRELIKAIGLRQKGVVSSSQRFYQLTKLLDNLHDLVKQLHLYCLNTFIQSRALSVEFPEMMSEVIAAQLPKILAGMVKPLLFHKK
Chain of Estrogen receptor (Homo sapiens) (P03372 whole entry, looked up, the tested form may be a part): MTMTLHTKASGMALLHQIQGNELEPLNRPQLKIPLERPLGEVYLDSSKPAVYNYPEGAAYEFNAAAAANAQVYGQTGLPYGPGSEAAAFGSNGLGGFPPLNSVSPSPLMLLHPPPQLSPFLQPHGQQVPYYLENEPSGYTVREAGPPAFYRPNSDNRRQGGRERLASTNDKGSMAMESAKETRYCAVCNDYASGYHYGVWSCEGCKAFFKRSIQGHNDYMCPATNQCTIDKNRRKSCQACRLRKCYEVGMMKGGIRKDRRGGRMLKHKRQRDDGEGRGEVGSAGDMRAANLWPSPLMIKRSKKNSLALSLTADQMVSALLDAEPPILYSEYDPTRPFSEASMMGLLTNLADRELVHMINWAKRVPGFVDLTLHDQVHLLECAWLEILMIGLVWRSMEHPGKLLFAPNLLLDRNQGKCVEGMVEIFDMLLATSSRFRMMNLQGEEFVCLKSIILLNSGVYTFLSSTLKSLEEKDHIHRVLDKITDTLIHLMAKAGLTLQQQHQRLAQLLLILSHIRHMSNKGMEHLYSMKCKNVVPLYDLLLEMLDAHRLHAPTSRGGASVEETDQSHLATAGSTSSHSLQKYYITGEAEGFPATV
T1 sequence (P03372 whole entry, looked up, the tested form may be a part): as above
T1 sequence (Q92731 whole entry, looked up, the tested form may be a part): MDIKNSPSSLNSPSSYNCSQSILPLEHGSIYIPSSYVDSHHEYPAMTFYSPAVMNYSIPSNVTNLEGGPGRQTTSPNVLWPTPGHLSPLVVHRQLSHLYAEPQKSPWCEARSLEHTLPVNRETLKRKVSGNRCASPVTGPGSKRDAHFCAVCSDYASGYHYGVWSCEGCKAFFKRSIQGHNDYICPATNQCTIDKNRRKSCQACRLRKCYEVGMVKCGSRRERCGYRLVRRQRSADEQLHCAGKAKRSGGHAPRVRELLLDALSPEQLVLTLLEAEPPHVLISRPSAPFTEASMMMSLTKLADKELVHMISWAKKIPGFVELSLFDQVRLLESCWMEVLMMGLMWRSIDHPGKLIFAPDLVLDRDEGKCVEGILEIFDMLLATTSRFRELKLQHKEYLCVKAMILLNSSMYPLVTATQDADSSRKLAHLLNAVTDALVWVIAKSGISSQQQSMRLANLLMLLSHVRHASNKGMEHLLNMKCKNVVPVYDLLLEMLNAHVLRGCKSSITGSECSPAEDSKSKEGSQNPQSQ
Chain of Androgen Receptor/SRC-1 Co-activator, AR (gene 367) (P10275 whole entry, looked up): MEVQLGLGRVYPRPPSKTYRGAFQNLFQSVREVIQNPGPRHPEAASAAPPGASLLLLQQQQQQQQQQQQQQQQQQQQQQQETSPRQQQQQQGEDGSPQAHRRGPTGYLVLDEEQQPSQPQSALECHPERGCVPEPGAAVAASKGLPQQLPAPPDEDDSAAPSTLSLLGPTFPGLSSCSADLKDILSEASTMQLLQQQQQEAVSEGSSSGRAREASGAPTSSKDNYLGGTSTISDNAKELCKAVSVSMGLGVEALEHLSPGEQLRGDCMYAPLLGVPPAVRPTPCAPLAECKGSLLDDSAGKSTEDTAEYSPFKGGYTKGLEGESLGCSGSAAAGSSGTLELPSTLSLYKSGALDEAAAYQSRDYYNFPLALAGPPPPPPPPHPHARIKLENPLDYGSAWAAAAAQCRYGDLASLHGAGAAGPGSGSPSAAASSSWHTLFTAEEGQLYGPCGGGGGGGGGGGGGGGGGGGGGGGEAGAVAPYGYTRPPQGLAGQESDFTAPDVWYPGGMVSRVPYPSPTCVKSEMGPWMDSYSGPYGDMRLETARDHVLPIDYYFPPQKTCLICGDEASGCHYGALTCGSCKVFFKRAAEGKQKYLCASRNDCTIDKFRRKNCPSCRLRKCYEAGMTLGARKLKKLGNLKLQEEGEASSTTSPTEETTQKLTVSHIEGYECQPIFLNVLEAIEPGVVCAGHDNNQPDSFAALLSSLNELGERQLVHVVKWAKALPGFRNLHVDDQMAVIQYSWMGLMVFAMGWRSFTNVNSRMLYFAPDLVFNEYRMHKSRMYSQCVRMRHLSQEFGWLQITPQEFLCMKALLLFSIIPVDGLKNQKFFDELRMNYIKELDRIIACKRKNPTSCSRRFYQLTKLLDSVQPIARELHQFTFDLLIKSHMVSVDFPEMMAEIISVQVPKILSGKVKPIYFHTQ
Chain of chimpanzee Androgen Receptor (AR), AR (gene 747460) (O97775 whole entry, looked up): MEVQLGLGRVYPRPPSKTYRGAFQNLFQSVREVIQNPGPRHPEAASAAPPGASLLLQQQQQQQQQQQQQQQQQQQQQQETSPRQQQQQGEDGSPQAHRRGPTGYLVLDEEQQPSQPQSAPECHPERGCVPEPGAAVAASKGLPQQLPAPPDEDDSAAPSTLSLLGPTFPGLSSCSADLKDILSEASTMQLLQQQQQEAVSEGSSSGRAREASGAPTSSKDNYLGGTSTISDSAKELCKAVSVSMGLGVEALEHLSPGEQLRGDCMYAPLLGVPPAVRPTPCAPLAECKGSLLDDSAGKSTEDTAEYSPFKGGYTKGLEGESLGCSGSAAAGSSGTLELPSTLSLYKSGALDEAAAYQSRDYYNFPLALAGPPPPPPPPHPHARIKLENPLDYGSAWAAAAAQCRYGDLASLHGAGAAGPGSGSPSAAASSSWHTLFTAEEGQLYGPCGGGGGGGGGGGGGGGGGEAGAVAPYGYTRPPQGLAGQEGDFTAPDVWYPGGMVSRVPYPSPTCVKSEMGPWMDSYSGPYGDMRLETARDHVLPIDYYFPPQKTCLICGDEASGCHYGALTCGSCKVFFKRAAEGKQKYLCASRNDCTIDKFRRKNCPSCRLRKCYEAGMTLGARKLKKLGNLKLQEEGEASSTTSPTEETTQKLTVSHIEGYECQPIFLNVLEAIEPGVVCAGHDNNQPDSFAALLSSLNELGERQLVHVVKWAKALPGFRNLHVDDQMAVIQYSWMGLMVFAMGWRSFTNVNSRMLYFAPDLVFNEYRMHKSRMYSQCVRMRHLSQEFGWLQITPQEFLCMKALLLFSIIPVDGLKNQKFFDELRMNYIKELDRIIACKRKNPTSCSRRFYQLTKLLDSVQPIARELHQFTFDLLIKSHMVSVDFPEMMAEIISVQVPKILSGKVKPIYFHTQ
Chain of Estrogen receptor beta (Homo sapiens) (Q92731 whole entry, looked up, the tested form may be a part): as the sequence (Q92731 whole entry, looked up, the tested form may be a part) above
Chain of Retinoic acid receptor alpha (Homo sapiens) (P10276 whole entry, looked up): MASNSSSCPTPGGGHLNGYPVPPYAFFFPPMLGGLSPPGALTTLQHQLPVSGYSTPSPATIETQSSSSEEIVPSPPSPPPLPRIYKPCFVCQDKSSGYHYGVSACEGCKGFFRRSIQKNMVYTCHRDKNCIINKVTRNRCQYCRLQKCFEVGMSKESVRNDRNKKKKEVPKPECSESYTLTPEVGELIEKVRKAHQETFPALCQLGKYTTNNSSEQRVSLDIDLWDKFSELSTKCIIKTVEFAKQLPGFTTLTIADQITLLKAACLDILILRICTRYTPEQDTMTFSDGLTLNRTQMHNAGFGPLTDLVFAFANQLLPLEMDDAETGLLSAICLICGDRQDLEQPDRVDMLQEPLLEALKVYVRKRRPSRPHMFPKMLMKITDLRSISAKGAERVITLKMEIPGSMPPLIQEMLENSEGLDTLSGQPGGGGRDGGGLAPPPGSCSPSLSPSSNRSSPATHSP
Chain of Bile acid receptor (Homo sapiens) (Q96RI1 whole entry, looked up): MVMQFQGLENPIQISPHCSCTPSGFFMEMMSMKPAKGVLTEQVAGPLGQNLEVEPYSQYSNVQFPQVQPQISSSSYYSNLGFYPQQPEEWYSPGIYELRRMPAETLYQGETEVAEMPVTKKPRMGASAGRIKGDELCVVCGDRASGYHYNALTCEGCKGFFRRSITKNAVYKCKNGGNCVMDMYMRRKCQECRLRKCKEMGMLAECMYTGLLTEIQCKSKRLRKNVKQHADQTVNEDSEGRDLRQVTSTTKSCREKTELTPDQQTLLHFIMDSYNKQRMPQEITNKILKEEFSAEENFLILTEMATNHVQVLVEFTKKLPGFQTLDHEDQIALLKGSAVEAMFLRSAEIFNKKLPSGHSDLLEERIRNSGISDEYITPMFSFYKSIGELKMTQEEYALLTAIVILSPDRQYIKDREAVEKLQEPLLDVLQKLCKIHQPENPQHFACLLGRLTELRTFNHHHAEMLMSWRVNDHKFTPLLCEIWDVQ

For the molecule `CCC(C)(C)c1ccc(O)c(C(C)(C)CC)c1`, the molecule was classed as inactive in test [1], in test [2], in test [3] and in test [4].
Regarding `CCC[CH2][Sn]([Cl])([Cl])[Cl]`, the AC50 (commonly the concentration giving half of the maximal activity seen) in test [5] is 25 µM (active). In test [2], the molecule was called inactive.
For `CC1(C)CCC(Cc2ccc(Cl)cc2)C1(O)Cn1cncn1` (centres undefined), the AC50 in test [5] is 6.82 µM (active). In addition, the outcome in test [6] and in [2] was inactive.
On to `CC(C)C1CCC(Cc2ccc(Cl)cc2)C1(O)Cn1cncn1` (centres undefined), for which the AC50 in [5] was 10.3 µM (active); in test [3] it was 11.7 µM (active). For the same molecule, the result in test [2] and in test [4] was inactive.
For the molecule `C=C(C)C#N`, the call in test [6], in test [2], in test [7], in [3] and in test [4] was inactive.
Consider `Cl/C=C\C[N+]12CN3CN(CN(C3)C1)C2`, for which the half-maximal activity concentration (AC50) in test [5] is 1.43 µM (active); in test [8] it was 76.6 µM (active); in [9] it was 91.5 µM (active); in [3] it was 11.6 µM (active). Moreover, the call in [6], in test [2] and in test [4] was inactive.
For the molecule `COc1cc(-c2ccc(N)c(OC)c2)ccc1N`, the AC50 in test [5] is 18.5 µM (active) and 25 µM (active). Also, the outcome in test [10] and in [11] was inactive.
On to `COc1cc(OC)nc(NC(=O)NS(=O)(=O)c2ncccc2C(=O)N(C)C)n1`, for which the result in test [5], in test [2], in [7], in test [3] and in test [4] was inactive.
For the molecule `COc1ccc(C=O)cc1`, the call in [6] and in [2] was inactive.
In the case of `CCC1(c2ccc(N)cc2)CCC(=O)NC1=O` (centres undefined), the molecule was called inactive in [6], in test [2], in test [8] and in test [9].
For `N#CN=C(N)N`, the result in test [2], in [7], in [3] and in test [4] was inactive.
Consider `CC(=O)C=C(C)C`, for which the result in test [2] was inactive.
For `CCCCCCCCSC(=O)Oc1cc(Cl)nnc1-c1ccccc1`, the call in [2] was inactive.
On to `Cc1ccc2ccccc2c1C`, for which the molecule was called inactive in [2], in test [7], in test [8], in test [9], in test [3] and in [4].
`COC[C@H](C)N(C(=O)CCl)c1c(C)csc1C`: in test [12], the AC50 is 8.39 µM (active).
Turning to `C=CCc1ccc(OC)cc1`, the molecule was classed as inactive in test [9] and in test [4].
Turning to `Nc1cccc2ccccc12`, in test [12], the call was inactive.
Turning to `ClC1(Cl)C2(Cl)C3(Cl)C4(Cl)C(Cl)(Cl)C5(Cl)C3(Cl)C1(Cl)C5(Cl)C24Cl` (centres undefined), the molecule was classed as inactive in test [2], in test [8], in test [9] and in [11].
As for `O=C1C(Cl)=C(Cl)C(=O)c2ccccc21`, the AC50 in test [2] is 11.9 µM (active).
As to `CC(C#N)CCC#N` (centres undefined), the molecule was classed as inactive in test [2], in [7], in test [3] and in test [4].
`OCC(O)CCl` (centres undefined): the molecule was classed as inactive in [2].
As for `O=[N+]([O-])c1ccc(O)c([N+](=O)[O-])c1`, the molecule was classed as inactive in test [2], in test [7], in [8], in test [9] and in test [3].
Regarding `C=CC(=O)N(C)C`, the molecule was called inactive in test [12].
As for `CC(C)(C)CC(C)(C)c1ccc(O)cc1`, in test [10], the result was inactive. The AC50 was 817 nM (active) and 676 nM (active) and 702 nM (active) in test [4]; 10.8 µM (active) in test [12].

For the origin of these results see PubChem BioAssay (EPA / NIEHS).
